Source: PubChem BioAssay (National Center for Advancing Translational Sciences (NCATS))
This is a sample that favours compounds with a hit; in the whole collection about 12% have one here.
L3MBTL1 inh: L3MBTL1 (human) inhibition; Q9Y468; AlphaScreen L3MBTL1–H3K9me1 peptide binding; Potency, µM (highest dose often 57.1 µM), without a hit: at the top dose activity, negative = inhibition, actives largely listed as inhibitors; 230,000 compounds, 0.66% hits; note: % is set by controls: 0 for no effect and ±100 for the full control effect; nearly all actives have a fitted effect of over 60% in size
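First, the protein-peptide complex forms for 30 min at room temperature (L3MBTL1 50 nM, biotinylated H3K9me1 peptide 75 nM). Next, compounds are pin-transferred and incubated 30 min. Finally, AlphaScreen beads are added and read after 30 min.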
G9a block: blocks human histone lysine methyltransferase G9a; 350,000 compounds, 8.8% hits; Potency, µM (series often up to 102 µM), without a hit: at the highest dose activity, negative = inhibition, usual class: inhibitors; G9a H3K9 monomethylation, AlphaScreen, 2 h; AID 504332; note: % is set by controls: 0 for no effect and ±100 for the full control effect; nearly all actives have a fitted effect of over 75% in size
Target sequence (Q96KQ7 913-1193 limits assumed): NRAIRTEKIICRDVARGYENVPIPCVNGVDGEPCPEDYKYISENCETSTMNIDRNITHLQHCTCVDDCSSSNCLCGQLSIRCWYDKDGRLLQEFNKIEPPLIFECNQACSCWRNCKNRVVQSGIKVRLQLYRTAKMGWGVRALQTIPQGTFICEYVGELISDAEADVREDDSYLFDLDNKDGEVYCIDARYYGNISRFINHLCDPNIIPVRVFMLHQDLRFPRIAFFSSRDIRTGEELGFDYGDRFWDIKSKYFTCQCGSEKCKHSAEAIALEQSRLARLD
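Quantitative HTS format: methyltransferase activity on a biotin-tagged H3K9 peptide is measured by AlphaScreen, using a rabbit anti-monomethyl-H3K9 antibody with streptavidin donor and anti-IgG acceptor beads. Final levels are 20 nM enzyme, 500 nM peptide, 20 uM SAM; 2 h RT.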
Sfp PPTase inh: inhibitors of Bacillus subtilis Sfp phosphopantetheinyl transferase; Biochemical Sfp PPTase activity, qHTS; Potency, µM, without a hit: largest response in the series, negative = inhibition, most hits filed as inhibitors; 310,000 compounds, 3.5% hits; Q9F4F7;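 note: the enzyme is Sfp with the accession as filed and its product quenches rhodamine fluorescence; 0% = enzyme reaction without inhibitor and -100% = no enzyme wells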
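After 15 min at room temperature with compound, 15 nM Sfp received 5 uM rhodamine-CoA plus 12.5 uM BHQ-2-ybbR (50 mM Hepes pH 7.6, 10 mM MgCl2). Rate came from the fluorescence difference over 30 min, ex 525/em 598 nm.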
BAZ2B inh: BAZ2B (human) inhibition; 360,000 compounds, 4.4% hits; Q9UIF8; AID 504333; AlphaScreen BAZ2B-H3K14Ac peptide displacement; Potency, µM (highest dose often 114 µM), inactives show at the top dose activity change, negative = inhibition, most hits filed as inhibitors; note: % is set by controls: 0 for no effect and ±100 for the full control effect; nearly all actives have a fitted effect of over 60% in size
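BAZ2B 50 nM plus b-H3(5-23)K14Ac 50 nM, PBS pH 7.4/0.01% Tween-20, 30 min RT; compound added (max 110 uM), 30 min RT; streptavidin donor/Ni-chelate acceptor beads 10 ug/mL final, 20 min dark; AlphaScreen read.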
HP1b binding inh: inhibitors of HP1-beta chromodomain binding to methylated histone tails; 390,000 compounds, 0.56% hits; AlphaScreen HP1-beta / biotin-H3K9me3 peptide binding; Potency, µM (highest dose often 114 µM), without a hit: at the highest dose activity change, negative = inhibition, most hits filed as inhibitors; note: nearly all actives have a fitted effect of over 70% in size
Target sequence (P83916 whole entry, looked up): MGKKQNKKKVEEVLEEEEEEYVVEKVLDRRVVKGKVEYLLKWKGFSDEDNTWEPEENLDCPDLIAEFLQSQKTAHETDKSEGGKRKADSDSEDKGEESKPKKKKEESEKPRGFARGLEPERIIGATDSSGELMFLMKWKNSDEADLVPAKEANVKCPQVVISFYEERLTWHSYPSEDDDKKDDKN
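AlphaScreen: HP1-beta (50 nM) preformed 30 min with biotin-H3(1-18)K9me3 peptide (50 nM) in PBS pH 7.4, 0.01% Tween-20. Compound added for 30 min at RT, then streptavidin donor/nickel chelate acceptor beads (10 ug/mL) for 30 min.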
JMJD2A Tudor: inhibitors of human JMJD2A Tudor domain; O75164; AlphaScreen JMJD2A-Tudor / H3K4me3 peptide binding; Potency, µM (series often up to 114 µM), for the others: at the highest dose activity change, negative = inhibition, actives largely listed as inhibitors; 390,000 compounds, 4.4% hits; note: % is set by controls: 0 for no effect and ±100 for the full control effect; nearly all actives have a fitted effect of over 50% in size
Starred values were filed as active, the others as inactive; ? = inconclusive; . = no result shown; [ ] = dose if it differs, or a comment. Calls come from the whole dose curve; as a rule, active = well fitted curve in the direction sought with a large enough effect; inconclusive = small, poorly fitted or top-dose-only effect, or another doubt; inactive = no such curve, though single readings can be large; an effect the other way counts as inactive or inconclusive. Potency is the fitted concentration of half-maximal effect.

SMILES	L3MBTL1 inh	G9a block	Sfp PPTase inh	BAZ2B inh	HP1b binding inh	JMJD2A Tudor
CSCC[C@H](NC(=O)[C@H](CC(C)C)NC(=O)[C@H](Cc1c[nH]c2ccccc12)NC(=O)[C@H](CCC(N)=O)NC(=O)[C@@H](NC(=O)[C@H](Cc1ccccc1)NC(=O)[C@H](CC(=O)O)NC(=O)[C@H](CCC(N)=O)NC(=O)[C@H](C)NC(=O)[C@H](CCCNC(=N)N)NC(=O)[C@H](CCCNC(=N)N)NC(=O)[C@H](CO)NC(=O)[C@H](CC(=O)O)NC(=O)[C@H](CC(C)C)NC(=O)[C@H](Cc1ccc(O)cc1)NC(=O)[C@H](CCCCN)NC(=O)[C@H](CO)NC(=O)[C@H](Cc1ccc(O)cc1)NC(=O)[C@H](CC(=O)O)NC(=O)[C@H](CO)NC(=O)[C@@H](NC(=O)[C@H](Cc1ccccc1)NC(=O)[C@@H](NC(=O)CNC(=O)[C@H](CCC(N)=O)NC(=O)[C@H](CO)NC(=O)[C@@H](N)Cc1cnc[nH]1)[C@@H](C)O)[C@@H](C)O)C(C)C)C(=O)N[C@@H](CC(N)=O)C(=O)N[C@H](C(=O)O)[C@@H](C)O	.	.	8%	.	.	.
Cc1ccc(N2CCN(S(=O)(=O)c3cccc4ccccc34)CC2)cc1Cl	.	39%[59 µM]	.	-15%	40%	-22%
N#Cc1ccc(/C=C(\C(=O)C(=O)O)c2ccc3ccccc3n2)cc1	.	-17%[12.7 µM]	-6%	79µM*	30%	1%
O=C(CCNC(=O)N1CCn2c1nc1ccccc12)NCc1ccccc1Cl	.	?	2%	-6%	53%	-21%
Cc1cccc(N=Nc2cnc(N)s2)c1	-5%	28µM*	2%	?	?	45µM*
Cc1ccccc1NC(NC(=O)c1cccnc1)C(Cl)(Cl)Cl (stereo not given)	-3%	23%	-7%	11%	28%	-12%
COc1ccc(C(=O)NCCn2cc(SCC(=O)NCCc3ccc(OC)c(OC)c3)c3ccccc32)cc1	.	-44%[59 µM]	.	?	17%	-21%
c1ccc2[nH]c(SCc3cn4cccnc4n3)nc2c1	-4%	14µM*	-13%	-7%	27%	4%
CC1=C(C(=O)OC(C)C)C(c2ccc(Cl)cc2)n2c(s/c(=C\c3ccc(OCC(=O)O)cc3)c2=O)=N1 (stereo not given)	-7%	?	-3%	45µM*	?	?
Brc1ccc(CNc2cc3c(cc2Br)OCCO3)cc1	?	45µM*	15%	32µM*	?	?
c1ccc(-c2cnnc(SCc3cn4cccnc4n3)n2)cc1	-5%	?	?	-1%	40%	3%
O=C(O)c1c2c(nc3ccc(S(=O)(=O)N4CCC(C(=O)NC5CCCCCC5)CC4)cc13)CCCC2	.	40µM*	1%	50µM*	4%	?
COc1ccc(CN(Cc2ccccc2)C(=O)C2CC2)cc1COc1ccc(NC(C)=O)cc1	.	.	.	.	10%	?
CCOC(=O)CNC(=S)n1cnc(N)n1	2%	6%	18µM*	79µM*	25%	-8%
CC(Oc1ccccc1)C(=O)Nc1cccc(-c2nc3ccccc3[nH]2)c1 (stereo not given)	-1%	50µM*	2%	7%	16%	-5%
CN(C)CCn1c(=S)[nH]c2ncccc2c1=O	.	28µM*	50µM*	-35%	0%	7%
COC(=O)c1ccc(NC(=O)c2nc(-c3ccc(Cl)cc3)n3c2CCCCC3)cc1	.	?	.	?	-1%	-35%
CCOc1ccc(N(C)c2ccc(/C=C3/SC(=S)NC3=O)cc2)cc1	-22%	.	-13%	50µM*	?	3.5µM*
Cc1cc(C(=O)N2CCCC(Nc3ccc(F)cc3)C2)n(C)n1 (stereo not given)	.	.	10%	19%	37%	-3%
Cc1nc(C)c(CCNC(=O)c2cccc(Cl)c2)s1	9%	79µM*	-2%	10%	18%	2%
CCN(CC)CCC(c1cc(OC)c(OC)c(OC)c1)c1c(OC)cc(OC)c2c1OC(=O)CC2c1ccc(N(C)C)cc1 (stereo not given)	.	.	4%	.	-33%	32µM*
CCN(CC)CCN(C(=O)c1ccco1)c1nc2c(C)c(C)ccc2s1	.	-27%[59 µM]	.	?	4%	?
Cc1nnc(NC(=O)C(C)Sc2nnc(CNC(=O)c3ccccc3F)n2C)s1 (stereo not given)	-6%	-23%	.	6%	-2%	-4%
O=C(NNCS(=O)(=O)O)c1ccncc1	.	8%[12.7 µM]	14%	.	.	.
CCC1CCCCN1CC(=O)c1c(C)[nH]c2cc(C)ccc12 (stereo not given)	.	15%	-14%	2%	3%	?
SMILES	L3MBTL1 inh	G9a block	Sfp PPTase inh	BAZ2B inh	HP1b binding inh	JMJD2A Tudor
COc1cc(/C=N/NC(=O)c2ccncc2)c([N+](=O)[O-])cc1OC	.	25%[2.33 µM]	7%	1%	40%	-8%
O=S(=O)(Cc1ccccc1)N1CCN(Cc2ccc3c(c2)OCO3)CC1	.	-1%[59 µM]	15%	-6%	32%	?
COc1ccc(C(C)(C)C)cc1NC(=O)COC(=O)c1ccc([N+](=O)[O-])o1	-26%	40µM*	-23%	?	?	20µM*
COc1ccc(C(=O)[C@H]2[C@H]3C(=O)N(c4ccc(C)cc4)C(=O)[C@H]3C3C=CC=NN32)cc1 (stereo not given in full)	.	.	-9%	40µM*	32%	6%
CN(Cc1ccccc1F)c1nc(-c2cccnc2)nc2ccccc12	.	-29%	-27%	2%	75%	-2%
Cc1ccc(C(=O)Nn2c(C)nc3ccccc3c2=O)cc1C	.	-3%	9%	4%	41%	-15%
COc1ccc(C(=O)NC(=S)N2CCCc3ccccc32)cc1OC	-8%[11.4 µM]	?	?	?	-13%	?
Cc1ccc(NC(=S)NNC(=O)c2cccc([N+](=O)[O-])c2)cc1Cl	?	13µM*	16%	?	-15%	?
Cc1ccc(/C=C2\C(=O)NC(=O)N2C)o1	.	35µM*	40µM*	-33%	26%	-15%
CCOc1ccc2nc(N3CCCC(C(=O)NCC4CCCO4)C3)sc2c1 (stereo not given)	-4%	-2%	-1%	-11%	30%	-17%
CC1(C)CC(=O)C2=C(C1)c1c(ccc3ccccc13)NC2c1ccc(Br)o1 (stereo not given)	.	-10%[12.7 µM]	20%	7%	-15%	-11%[11.4 µM]
CCC(=O)N1CCN(c2ccc(NC(=O)COc3ccccc3Cl)cc2)CC1	.	16µM*	10%	-8%	26%	-25%
CCOC(=O)C1CCCCN1Cc1ccccc1C(F)(F)F (stereo not given)	1%	50%[59 µM]	?	7%	?	4.5µM*
O=C(O)/C=C\c1ccc(O)c(O)c1	.	2.5µM*	35µM*	.	.	.
O=[N+]([O-])c1ccc(C=NNc2ccccc2)cc1	.	.	.	.	?	25µM*
COC(=O)c1ccc(C(/C=C/[C@@H](C)C(=O)NCc2ccc(OC)c(O)c2)NC(=O)OCc2ccccc2)cc1 (stereo not given in full)	.	.	-16%	.	.	.
Cc1ccc(NC(=O)C2OCCc3ccccc32)cc1Cl (stereo not given)	20%	33%[12.7 µM]	8%	25%	83%	23%
CSc1nnc(N2C(=O)C(O)=C(C(=O)c3ccco3)C2c2ccc(F)cc2)s1 (stereo not given)	.	22µM*	35µM*	?	39%	-3%
Cc1ccc(S(=O)(=O)Nc2ccc3c(c2)nc2n3CCN(Cc3ccccc3)C2)cc1	0%	?	2%	-29%	19%	-32%
O=C(Nc1ccccc1O)c1cc(S(=O)(=O)N2CCCC2)ccc1Cl	.	-1%[59 µM]	.	?	5%	-20%
CCCC(c1nnnn1Cc1cccs1)N1CCN(C2CCCC2)CC1 (stereo not given)	.	?	-3%	?	?	56µM*
CN1CCN(C(=S)NC(=O)/C=C/c2cccc3ccccc23)CC1	-2%	-4%	1%	-1%	2%	?
